A short description of assay [1]: anti-His antibody binders, primary screen, artefact control for SMM control protein annotation, biochemical, small-molecule microarray, 635 nm fluorescence (AID 1128).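 Further: score merges feature fluorescence with signal-to-noise for each printed compound spot.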 Conditions: anti-His Alexa647 antibody binding, higher = more signal.
Assay [2] concerns Human papillomavirus type 1a E7 protein (residues 1-88). The experiment in a line: HPV1a E7 small-molecule binders, primary screen, biochemical, small-molecule microarray, residues 1-88, 635 nm (AID 1129). Conditions: small-molecule microarray binding, fluorescence 635 nm; higher = more signal.
Assay [3] has as its target Focal adhesion kinase 1 (Homo sapiens) (UniProt Q05397). The experiment in a line: small-molecule microarray binders of FAK, primary screen, biochemical, 635/667 nm fluorescence, BSA, DTT (AID 1130).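 Further: composite of spot emission at 667 nm and signal to noise over triplicate slides.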 Conditions: PTK2 binding, 635 nm fluorescence, higher = more signal.
Assay [4] deals with Fibrinogen (Alexa647-labelled). The experiment in a line: fibrinogen binders on compound microarrays, profiling panel, artefact control for SMM control-protein annotation, biochemical, small-molecule microarray, 635/667 nm fluorescence (AID 1131).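 Further: z-score merges 667 nm fluorescence with per-spot signal-to-noise over triplicate slides.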 Conditions: fibrinogen-A647 binding fluorescence, higher = more signal.
The target of assay [5] is Follistatin (Homo sapiens) (UniProt P19883). The experiment in a line: follistatin binders on small-molecule microarrays, primary screen, biochemical, small-molecule microarray, 635/667 nm fluorescence (AID 1132). Conditions: FST binding, 635 nm fluorescence, higher = more signal.
Follistatin (Homo sapiens), sequence (P19883 whole entry, looked up): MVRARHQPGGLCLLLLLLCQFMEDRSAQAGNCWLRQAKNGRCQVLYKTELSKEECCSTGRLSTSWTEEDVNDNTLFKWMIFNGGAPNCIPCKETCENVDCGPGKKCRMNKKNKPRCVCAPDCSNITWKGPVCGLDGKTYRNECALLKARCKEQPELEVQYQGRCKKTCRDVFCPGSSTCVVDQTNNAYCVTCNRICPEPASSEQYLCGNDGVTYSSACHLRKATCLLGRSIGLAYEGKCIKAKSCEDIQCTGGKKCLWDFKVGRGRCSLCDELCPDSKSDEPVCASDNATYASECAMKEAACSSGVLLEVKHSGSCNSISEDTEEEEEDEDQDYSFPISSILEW
Assay [6] deals with Fibroblast growth factor 2 (Homo sapiens) (UniProt P09038). The experiment in a line: FGF2 binders on small-molecule microarrays, primary screen, biochemical, small-molecule microarray, 635/667 nm fluorescence (AID 1133). Conditions: small-molecule microarray binding, FGF2, fluorescence 635/667; higher = more signal.
Fibroblast growth factor 2 (Homo sapiens), sequence (P09038 whole entry, looked up): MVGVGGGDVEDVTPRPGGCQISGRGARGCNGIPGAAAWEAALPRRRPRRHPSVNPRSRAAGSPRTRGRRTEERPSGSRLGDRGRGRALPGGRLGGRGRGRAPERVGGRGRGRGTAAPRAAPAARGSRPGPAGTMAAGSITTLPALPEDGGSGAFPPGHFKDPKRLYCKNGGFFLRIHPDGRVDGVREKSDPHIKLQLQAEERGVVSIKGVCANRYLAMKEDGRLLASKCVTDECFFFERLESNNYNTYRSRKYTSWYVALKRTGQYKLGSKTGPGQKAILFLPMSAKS
Assay [7] can be described thus: mitochondrial membrane potential change in A549 cells, profiling panel, cell-based, JC-1 fluorescence, basal, 24 h, 100 nL (AID 1138).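 Further: A549 lung adenocarcinoma cells under basal conditions with no added stimulus; test concentration not given here.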 Conditions: higher = more signal.
In a further assay the test system is Lefty1. The experiment in a line: Lefty1 binders on small-molecule microarrays, primary screen, biochemical, small-molecule microarray, 635/667 nm fluorescence (AID 1139). Conditions: small-molecule microarray binding, fluorescence 635/667; higher = more signal.
For assay [8], the system named is wheat germ agglutinin (Triticum aestivum), Alexa647-labelled. The experiment in a line: wheat germ agglutinin binders on compound microarrays, profiling panel, artefact control for SMM control-protein annotation, biochemical, small-molecule microarray, 635/667 nm fluorescence (AID 1140).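 Further: score merges 667 nm feature emission with signal to noise over triplicate slides.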 Conditions: WGA-A647 binding, 635 nm fluorescence, higher = more signal.
In assay [9] the target is Luciferin 4-monooxygenase (Photinus pyralis) (UniProt P08659). The experiment in a line: firefly luciferase enzyme inhibitors, primary screen, biochemical, luminescence, purified enzyme, 2006 set (AID 1141).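 Further: cell-free assay with purified firefly luciferase at 100 ng per well in PBS; test concentration not given here.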 Conditions: SteadyGlo luminescence, 30 min, higher = more signal, called active from +8 up or from −8 down.
Luciferin 4-monooxygenase (Photinus pyralis), sequence (P08659 whole entry, looked up): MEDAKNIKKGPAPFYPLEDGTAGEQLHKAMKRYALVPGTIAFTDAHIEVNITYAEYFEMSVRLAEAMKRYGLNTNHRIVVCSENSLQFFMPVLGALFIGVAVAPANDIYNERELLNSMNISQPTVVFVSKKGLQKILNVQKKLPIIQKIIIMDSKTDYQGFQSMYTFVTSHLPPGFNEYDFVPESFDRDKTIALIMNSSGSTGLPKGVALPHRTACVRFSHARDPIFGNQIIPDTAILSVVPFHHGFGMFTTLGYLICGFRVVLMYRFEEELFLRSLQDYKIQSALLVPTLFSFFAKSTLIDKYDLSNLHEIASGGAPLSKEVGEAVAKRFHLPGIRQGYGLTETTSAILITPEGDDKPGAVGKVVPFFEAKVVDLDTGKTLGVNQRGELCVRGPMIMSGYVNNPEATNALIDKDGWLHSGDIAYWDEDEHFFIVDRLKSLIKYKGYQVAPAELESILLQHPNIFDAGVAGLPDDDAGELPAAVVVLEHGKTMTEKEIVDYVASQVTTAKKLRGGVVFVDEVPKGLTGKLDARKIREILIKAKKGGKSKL

The source made the active and inactive calls.

Focal adhesion kinase 1 (Homo sapiens), sequence (Q05397 whole entry, looked up): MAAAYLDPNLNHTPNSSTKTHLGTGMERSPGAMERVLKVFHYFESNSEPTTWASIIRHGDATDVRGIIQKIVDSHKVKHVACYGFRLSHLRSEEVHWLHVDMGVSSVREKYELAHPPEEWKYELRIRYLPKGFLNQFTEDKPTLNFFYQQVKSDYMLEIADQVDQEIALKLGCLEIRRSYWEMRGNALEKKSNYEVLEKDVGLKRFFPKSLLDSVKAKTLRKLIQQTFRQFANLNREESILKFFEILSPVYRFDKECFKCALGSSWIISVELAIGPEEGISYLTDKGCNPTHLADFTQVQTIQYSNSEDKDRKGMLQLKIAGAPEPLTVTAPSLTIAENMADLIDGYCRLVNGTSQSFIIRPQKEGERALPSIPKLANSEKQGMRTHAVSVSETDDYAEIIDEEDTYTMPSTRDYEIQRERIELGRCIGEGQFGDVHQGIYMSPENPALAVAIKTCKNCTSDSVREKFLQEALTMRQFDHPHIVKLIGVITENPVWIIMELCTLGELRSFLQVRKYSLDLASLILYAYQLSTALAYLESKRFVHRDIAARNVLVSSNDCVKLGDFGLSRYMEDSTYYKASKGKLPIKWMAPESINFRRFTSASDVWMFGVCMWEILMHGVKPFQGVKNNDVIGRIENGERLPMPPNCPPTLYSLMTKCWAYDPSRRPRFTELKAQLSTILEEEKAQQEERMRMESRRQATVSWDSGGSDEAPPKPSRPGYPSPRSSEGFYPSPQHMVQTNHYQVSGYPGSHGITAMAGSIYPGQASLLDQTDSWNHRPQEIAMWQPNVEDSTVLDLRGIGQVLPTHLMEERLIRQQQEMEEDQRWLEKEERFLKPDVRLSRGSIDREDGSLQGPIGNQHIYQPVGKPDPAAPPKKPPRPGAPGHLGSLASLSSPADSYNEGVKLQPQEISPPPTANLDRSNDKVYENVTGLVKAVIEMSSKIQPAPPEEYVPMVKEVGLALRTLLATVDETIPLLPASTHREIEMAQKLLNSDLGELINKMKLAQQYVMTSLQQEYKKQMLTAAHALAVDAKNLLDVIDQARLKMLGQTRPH

Turning to `CCCCC(=C=CC[C@H](O)c1ccccc1OCCO)CCO`, the composite z-score in assay [1] is 2.08; in assay [2], 0.118; in assay [3] it was 0.0679; in assay [4], -0.472; in assay [5], 0.689; in [6] it was 0.749. The composite z-score with Lefty1 is 0.342; in assay [8], -0.298. In addition, the z-score in assay [7] is -0.378; in assay [9], 0.207 (inactive).

Take `C=CCOC(=O)[C@@H]1[C@H]2C(=O)O[C@H](c3ccccc3)[C@H](c3ccccc3)N2[C@H](c2ccc(OCCOC(=O)[C@@H]3C[C@@H]4C(=O)N[C@@H](CC(C)C)C(=O)N4[C@@H]3c3ccc(O)cc3)cc2)[C@@]12C(=O)Nc1ccc(I)cc12`: the composite z-score in assay [1] came out at 1.52; in assay [2], 1.2; in [3], 0.601; in assay [4] it was 0.666; in assay [5], 1.44; in [6] it was 1.26. The composite z-score in the assay with Lefty1 is 1.44; in assay [8] it was 0.182. The z-score was -1.58 in assay [7] and -0.248 (inactive) in assay [9].

Consider `Cc1ccc(N2C(=O)c3ccccc3[C@@H](C(=O)NCCN3CCOCC3)[C@@H]2c2ccc(CO)cc2)nc1`, for which the composite z-score is -0.227 in assay [1]; -0.818 in [2]; -0.317 in assay [3]; -2.27 in assay [4]; 0.37 in [5]; -1.08 in assay [6]. Moreover, the composite z-score in the assay with Lefty1 is -0.702; in [8], -0.183. Moreover, the z-score in assay [7] was -0.0724; in assay [9] it was 1.09 (inactive).

For `CC(C)N1CC=CC23O[C@@H]4/C=C\CCCOC(=O)C4[C@H]2C(=O)N(C(C)CO)[C@@H]3C1=O` (stereo not given in full), the composite z-score in assay [1] is -0.201; in assay [2], -0.829; in [3], -0.246; in [4], -1.91; in assay [5], -0.755; in assay [6], -1.31. Moreover, the figures for the composite z-score (with Lefty1; in assay [8]) were -0.246 and 0.33, respectively. The z-score in assay [7] is 0.0728; in assay [9], 0.281 (inactive).

Turning to `[N-]=[N+]=NCc1ccccc1[C@H]1OC(c2ccc(OCCCO)cc2)=N[C@@]1(CCS(=O)(=O)c1ccccc1)C(=O)O`, the composite z-score was 0.583 in assay [1]; 0.667 in [2]; 0.476 in assay [3]; 1.03 in assay [4]; 0.0192 in assay [5]; -0.119 in [6]. The composite z-score is -0.182 in the assay on Lefty1 and 0.169 in assay [8]. In addition, the z-score in assay [7] was -0.959; in assay [9], -6.31 (inactive).

As for `O=C1NC(=O)C2C1C=CC(C(O)C1CCCCC1)N2Nc1ccccn1` (stereo not given), the composite z-score was determined as 0.279 in assay [1]; 0.688 in assay [2]; 0.113 in assay [3]; 0.177 in [4]; 0.597 in assay [5]; 0.205 in assay [6]. The composite z-score in the assay on Lefty1 was determined as 0.119; in [8], 0.149. The z-score was 0.517 in assay [7] and -0.224 (inactive) in assay [9].

On to `C=C(/C=C\CNS(=O)(=O)c1ccc(C)cc1)[C@H](O)[C@H]1CCCN1S(=O)(=O)c1ccccc1[N+](=O)[O-]`, for which the composite z-score in [1] is 0.721; in assay [2] it was 0.427; in assay [3] it was 0.445; in [4], 0.191; in assay [5] it was 0.216; in assay [6] it was 0.272. The results for the composite z-score (in the assay on Lefty1; in assay [8]) were 0.177 and 0.878, respectively. In addition, the z-score in assay [7] was -0.321; in assay [9], -1.1 (inactive).

As for `CCCCC(=C=CC[C@@H](O)c1ccccc1OCCO)C[C@@H](O)c1ccccn1`, the composite z-score in assay [1] is -0.242; in assay [2], 0.451; in [3], 0.36; in [4], 0.296; in [5], 0.638; in assay [6] it was 0.356. The composite z-score with Lefty1 is 0.699; in [8] it was -0.306. Further, the z-score in assay [7] was 0.969; in [9], -0.96 (inactive).

With `C=CC[C@H](O)c1ccc(O)c(F)c1`, the composite z-score in assay [1] is -0.234; in [2] it was -1.35; in [3] it was -0.677; in assay [4] it was -2.61; in [5], -1.28; in [6], -0.975. Also, the values for the composite z-score (with Lefty1; in assay [8]) were -0.618 and -0.318, respectively. Further, the z-score is 0.414 in assay [7] and -0.857 (inactive) in assay [9].

As to `CN1C(=O)C2C=CC(C(O)c3cccs3)N(N(c3ccccc3)c3ccccc3)C2C1=O` (stereo not given), the composite z-score in [1] is 2.34; in [2], 1.08; in assay [3] it was 0.663; in [4], 0.954; in [5], 0.569; in [6] it was -0.469. In addition, the composite z-score was found to be 0.169 in the assay on Lefty1 and 1.06 in assay [8]. For the same molecule, the z-score in assay [7] is 0.7; in [9], -0.697 (inactive).

For the molecule `C=CCN1C(=O)[C@]2(O[C@H](CCO)[C@@H]([Si](C)(C)c3ccc(OC)cc3)[C@@H]2C)c2cc(N3C(=O)c4ccccc4Oc4ccccc43)ccc21`, the composite z-score in [1] is 0.309; in [2] it was 1.14; in assay [3] it was 0.215; in assay [4], 0.694; in assay [5] it was 0.157; in assay [6], 0.0857. The composite z-score in the assay with Lefty1 was found to be 0.591; in assay [8], 0.51. Moreover, the results for the z-score in [7] and in [9] were -1.36 and 0.368 (inactive), respectively.

As for `CC(C)[Si](C#Cc1ccccc1)(O[C@H](c1ccccc1)c1cn(Cc2ccccc2)nn1)C(C)C`, the composite z-score in assay [1] was found to be 0.409; in assay [2], 1.11; in assay [3] it was 0.188; in [4], 0.588; in assay [5], 1.11; in assay [6] it was 1.3. Besides, the composite z-score with Lefty1 is -0.0104; in assay [8] it was 0.139. The values for the z-score in assay [7] and in [9] were -0.485 and -1.3 (inactive), respectively.

Take `COc1ccc([Si](C)(C)[C@@H]2[C@@H](CC(=O)N3Cc4ccccc4C[C@H]3CO)O[C@]3(C(=O)N(Cc4ccc(I)cc4)c4ccccc43)[C@H]2C)cc1`: the composite z-score is 0.521 in assay [1]; 0.963 in assay [2]; 0.0916 in [3]; 0.838 in [4]; 1.59 in assay [5]; 1.65 in assay [6]. Besides, the results for the composite z-score (with Lefty1; in assay [8]) were 1.58 and 0.373, respectively. Also, the z-score in [7] was -0.26; in [9] it was 0.798 (inactive).

As to `O=C(NCC(F)(F)F)[C@@H]1c2ccccc2C(=O)N(Cc2cc(C(F)(F)F)cc(C(F)(F)F)c2)[C@H]1c1ccc(CO)cc1`, the composite z-score in [1] was 3.22; in assay [2], 0.0165; in assay [3], 0.246; in assay [4], -0.0773; in assay [5], 0.647; in [6] it was 0.295. In addition, the composite z-score is -0.26 with Lefty1 and -0.352 in [8]. For the same molecule, the z-score in [7] is 1.89; in [9] it was 0.839 (inactive).

The record behind these values is PubChem BioAssay.
